Bioassay records deposited in PubChem by Sanford-Burnham Center for Chemical Genomics.
CYP2C19 inhib = inhibitors of human CYP2C19. CYP2C19 Supersomes, luciferin-H EGE luminescence, 30 min. inhibition, % at 5 µM. 21% of 96,000 active. AID 778;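 active means CYP2C19 inhibition above a set limit at 5 µM in the primary screen, cut at about 50% in these data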;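 further: plate controls were negative control wells for no effect and 2.5 mM tranylcypromine positive control for full effect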
Target sequence (P33261 whole entry, looked up): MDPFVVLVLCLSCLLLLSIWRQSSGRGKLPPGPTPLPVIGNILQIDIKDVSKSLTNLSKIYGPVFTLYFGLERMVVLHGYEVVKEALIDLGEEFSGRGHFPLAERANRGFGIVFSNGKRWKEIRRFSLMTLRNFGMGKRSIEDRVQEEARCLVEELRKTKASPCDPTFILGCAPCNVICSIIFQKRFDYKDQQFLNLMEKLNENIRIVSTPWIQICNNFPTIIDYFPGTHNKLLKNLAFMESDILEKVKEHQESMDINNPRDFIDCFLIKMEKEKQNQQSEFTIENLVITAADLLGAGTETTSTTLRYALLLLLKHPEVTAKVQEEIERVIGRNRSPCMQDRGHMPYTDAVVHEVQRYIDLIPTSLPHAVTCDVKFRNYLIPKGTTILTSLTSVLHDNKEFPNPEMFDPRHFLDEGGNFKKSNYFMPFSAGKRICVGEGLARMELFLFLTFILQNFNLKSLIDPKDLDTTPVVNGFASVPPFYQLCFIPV
PLAP act = human PLAP activation. P05187. purified PLAP enzyme, luminescent substrate read-out; hits give high values. activation fold at 20 µM. 1.2% of 96,000 active; in the data active means activation fold above about 2
CYP2C19 activ = increases human CYP2C19 enzyme activity; activation factor at 5 µM; 96,000 tested, under 10 active; P33261; recombinant CYP2C19, luciferin-H EGE luminescence; hits give high values; 0 = fully inhibited enzyme, 1 = untreated enzyme; AID 1025;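 active means activation factor of at least 2 at 5 µM in the primary screen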;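 further: 0 = wells with 2.5 mM tranylcypromine and 1 = vehicle-only wells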
CYP2C9 activ = CYP2C9 (human) activation; recombinant CYP2C9, luciferin-H conversion, luminescence; hits give high values; factor 1 = untreated enzyme, 0 = blocked; 1.4% of 96,000 active; AID 1024; P11712; activation factor at 5 µM;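 active means activation factor of 2 or more for CYP2C9 at a 5 µM dose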;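 further: 0 = sulfaphenazole-blocked wells and 1 = vehicle-only wells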
CYP2C9 inh = inhibitors of human CYP2C9 | P11712 | CYP2C9 Supersomes, luciferin-H conversion, luminescence | inhibition, % at 5 µM | 20% of 96,000 active;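 active means blocking of liver enzyme CYP2C9 beyond about 50% at 5 µM, limit read from the data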
Starred values were filed as active, the others as inactive. Hits are enriched below; roughly 31% of the tested compounds scored in any of these assays.

SMILES | CYP2C19 inhib | PLAP act | CYP2C19 activ | CYP2C9 activ | CYP2C9 inh
Cc1cc(/C=N/n2cnnc2)c(C)n1-c1cc(Cl)ccc1Cl | 100* | 1.5 | 0 | 0.2 | 79*
COc1cccc(-c2csc(N3CCN(C(=O)C4CCCCC4)CC3)n2)c1 | 77* | 1.5 | 0.2 | 0.4 | 58*
COc1ccc(-c2nnn(CC(=O)N(C3CCCC3)C(C)C(=O)NC3CCCC3)n2)cc1OC (configuration not stated) | 81* | 1.7 | 0.2 | 0.4 | 59*
COc1ccc(S(=O)(=O)N(C)CC(=O)NCCC2=CCCCC2)cc1OC | 82* | 1.6 | 0.2 | 1.1 | -11
CCOc1ccc(S(=O)(=O)N2CCN(c3ccc(C)cc3C)CC2)cc1 | 54* | 1 | 0.5 | 0.2 | 80*
CCC(=O)Nc1ccc(C(=O)CSc2nc3ccccc3cc2CC)cc1 | 3 | 1 | 1 | 0.1 | 88*
C=CCn1c(SCC(=O)NCC(=O)OCC)nnc1-c1cccc(OC)c1 | 1 | 0.8 | 1 | 1.1 | -7
Cc1ccc(C)c(S(=O)(=O)C(C#N)c2nc3ccccc3nc2N2CCCC2)c1 (configuration not stated) | -1 | 1.2 | 1 | 0.9 | 7
O=C(C1CC1)N1CCC(C(O)(c2ccccc2)c2ccccc2)CC1 | 90* | 1.7 | 0.1 | 0.4 | 61*
O=C(CSc1nc2ccccc2o1)NCC(=O)c1ccccc1 | 61* | 1.1 | 0.4 | 1.1 | -11
N/C(=N\OC(=O)CC1CCCCC1)c1ccccn1 | 24 | 0.9 | 0.8 | 0.9 | 10
CC(C)CN(CCC(=O)O)CC(C)C | -27 | 0.9 | 1.3 | 0.8 | 22
O=C(CSc1nc(-c2ccccc2)c(-c2ccccc2)[nH]1)NCCN1C(=O)CSC1=O | 63* | 1.5 | 0.4 | 0.7 | 34
CCCC(=O)Nc1ccc(Br)c(Cl)c1 | 60* | 1 | 0.4 | 0.7 | 32
O=C(NCc1ccc2c(c1)OCO2)c1cccc(S(=O)(=O)N2CCOCC2)c1 | 14 | 0.9 | 0.9 | 0.6 | 35
CCOC(=O)c1c(C)nc2c(c1-c1cc(OC)ccc1OC)C(=O)c1ccccc1-2 | 22 | 1.1 | 0.8 | 1.1 | -8
O=S1(=O)CCC(N=Cc2cc(Br)ccc2O)C1 (configuration not stated) | -11 | 1 | 1.1 | 1.1 | -8
Cc1nn(CC(=O)Nc2cccnc2N2CCOCC2)c(=O)c2ccccc12 | 5 | 1.4 | 0.9 | 0.8 | 25
Cn1nc(C(F)(F)F)c(/C=N/OCc2c(Cl)cccc2Cl)c1Cl | 52* | 0.9 | 0.5 | 0.2 | 80*
CN(CC(=O)NCCCN1CCOCC1)S(=O)(=O)c1ccc(Br)cc1 | -12 | 1.4 | 1.1 | 1.1 | -6
CC(Sc1nnc(-c2ccc(Cl)cc2)n1C)C(N)=O (configuration not stated) | -1 | 0.9 | 1 | 1 | -4
Cc1nc2nc(SCC(=O)C(C)(C)C)[nH]c2cc1Br | 30 | 1 | 0.7 | 0.8 | 17
COc1ccccc1C(=O)NCCc1nc2ccccc2n1C | 97* | 1.1 | 0 | 1.1 | -13
O=C(CSc1ncccn1)N1CCN(C(c2ccccc2)c2ccccc2)CC1 | 22 | 1.5 | 0.8 | 0.7 | 27
CCOc1ccc(NS(=O)(=O)c2ccc3[nH]c(=O)oc3c2)cc1 | 88* | 1 | 0.1 | 0.1 | 87*
SMILES | CYP2C19 inhib | PLAP act | CYP2C19 activ | CYP2C9 activ | CYP2C9 inh
O=C(O)CNC(=O)c1ccc(S(=O)(=O)N2CCOCC2)cc1 | 1 | 0.9 | 1 | 1 | -2
Cc1cccc(NC(=S)NNC(=O)c2csc3c2CCCC3)c1 | 30 | 1 | 0.7 | 1.1 | -13
COCCn1c(C)cc(C(=O)CSc2n[nH]c(N)n2)c1C | 8 | 1.6 | 0.9 | 1.9 | -86
CCOC(=O)C1=NN(C(=O)Nc2cccc(C(F)(F)F)c2)C2C(=O)N(c3cccc(C(F)(F)F)c3)C(=O)C12 (configuration not stated) | 35 | 1.4 | 0.6 | 0.6 | 45
COc1cccc(-n2ccnc2SCC(=O)Nc2cc(OC)ccc2OC)c1 | 89* | 1 | 0.1 | 1.2 | -20
CCOC(=O)N1CCN(C(=O)C2c3cc(OC)c(OC)cc3C(=O)N3CCc4ccccc4C23)CC1 (configuration not stated) | 6 | 1.8 | 0.9 | 0.2 | 76*
O=C(Nc1nc(-c2cccs2)cs1)c1ccc(S(=O)(=O)N2CCCC2)cc1 | 43 | 1.2 | 0.6 | 0.4 | 57*
CCOC(=O)Nc1ccc(OC)cc1S(=O)(=O)N1CCCCC1 | 63* | 0.9 | 0.4 | 1.1 | -8
Cc1ccn2cc(C(=O)Nc3ccccc3N3CCOCC3)nc2c1 | 45 | 0.9 | 0.6 | 0.5 | 45
O=C(CNS(=O)(=O)c1ccc2ccccc2c1)OCc1nnc(-c2ccccc2)o1 | 3 | 1.2 | 1 | 0.9 | 9
NC(=O)COc1ccc(NC(=O)OCc2ccccc2)cc1 | 19 | 0.9 | 0.8 | 0.9 | 7
O=C(CSc1nnnn1C1CCCCC1)Nc1ccc2c(c1)OCO2 | 25 | 1.2 | 0.8 | 0.5 | 53*
Cc1cccc(NC(=O)Cn2cccc2)c1 | 24 | 1 | 0.8 | 0.8 | 22
O=C(CSc1ncccc1-c1nc2ccccc2[nH]1)N1CCCCC1 | -2 | 1.1 | 1 | 1 | -2
CCOC(=O)c1c(C)c(C(=O)NCCCOC(C)C)c(C)n1C | 40 | 1.1 | 0.6 | 1.5 | -48
CCOC(=O)c1cc2c(N)c(C(=O)c3cc(C#N)c(SC)nc3C)sc2nc1C | -3 | 1 | 1 | 0.6 | 36
Cc1ccc(C(=O)Nc2nc(=O)n(C(=O)c3ccccc3C)s2)cc1 | 31 | 1.6 | 0.7 | 0.2 | 82*
COc1cccc(-c2cc(C(=O)NCCCn3ccnc3)no2)c1 | 80* | 0.9 | 0.2 | 0.3 | 71*
CCCN1CCN(CCCNC(=O)c2cc3c(=O)n(C)c4ccccc4c3n2C)CC1 | -14 | 1.5 | 1.1 | 0.3 | 67*
CCCN(CCC)C(=O)Cc1coc2ccc3ccccc3c12 | 64* | 1.1 | 0.4 | 1.9 | -93
O=C(CSc1ccc(-c2ccccc2)nn1)N1CCOCC1 | 23 | 0.8 | 0.8 | 1 | -3
Cc1noc(C)c1C(=O)Nc1nc(C23CC4CC(CC(C4)C2)C3)cs1 | 6 | 1.1 | 0.9 | 1 | 1
C=CCn1c(O)c(N=NC(=O)CNC(=O)/C=C/c2ccco2)c2ccccc21 | 49 | 1.4 | 0.5 | 0.3 | 71*
c1ccc2[nH]c(CSc3nc4ccccc4o3)nc2c1 | 100* | 1.7 | 0 | 0.3 | 70*
Cc1cc(SCC(=O)N/N=C/c2ccc(O)c(O)c2O)c(C)cc1Br | 10 | 2.2* | 0.9 | 0.9 | 15
CCOC(=O)CSC1=C(C#N)C(=O)NC2(CCCCC2)S1 | 24 | 1.3 | 0.8 | 0.4 | 61*
